An excerpt weighted towards active compounds, which were near 7% of everything screened.
HP1b chromo inh = inhibitors of HP1-beta chromodomain binding to methylated histone tails; P83916; AlphaScreen HP1-beta / biotin-H3K9me3 peptide binding; Potency, µM (highest dose often 114 µM), without a hit: at the top dose activity change, negative = inhibition, hits mostly inhibitors; 390,000 tested, 0.56% active; AID 540317; also: potency is read from the fitted curve at half-maximal effect; nearly all actives have a fitted effect of over 70% in size
Target sequence (P83916 whole entry, looked up): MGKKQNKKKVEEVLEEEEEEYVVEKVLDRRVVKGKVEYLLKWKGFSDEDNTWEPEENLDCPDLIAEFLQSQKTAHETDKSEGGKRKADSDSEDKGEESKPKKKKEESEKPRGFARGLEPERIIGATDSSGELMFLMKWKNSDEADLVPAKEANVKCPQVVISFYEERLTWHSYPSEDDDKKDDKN
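HP1-beta protein (50 nM final) preincubated 30 min at room temperature with biotinylated H3(1-18)K9me3 peptide (50 nM) in PBS pH 7.4, 0.01% Tween-20, then compound added for 30 min. AlphaScreen streptavidin donor/nickel chelate acceptor beads (10 ug/mL final), 30 min dark, luminescence read.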
BAZ2B block = inhibitors of human BAZ2B bromodomain; AlphaScreen BAZ2B-H3K14Ac peptide displacement; Potency, µM (titrated, usually from 114 µM), without a hit: top-dose activity change, negative = inhibition, most hits filed as inhibitors; 360,000 tested, 4.4% active; also: potency is read from the fitted curve at half-maximal effect; % is scaled to controls: 0 for no effect and ±100 for the full control effect; nearly all actives have a fitted effect of over 60% in size
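Protein-peptide AlphaScreen: BAZ2B 50 nM, b-H3K14Ac 50 nM, 1x PBS pH 7.4 + 0.01% Tween-20. Preincubation 30 min RT; cpd 30 min RT (top 110 uM); beads 20 min RT, light-protected.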
PI5P4K alpha inh = inhibitors of human PI5P4K alpha; max response, %; AID 652105; 330,000 tested, 1.2% active; P48426; PI5P4Kalpha enzyme, ADP-Glo luminescence, 60 min; hits give low values; active = max response of -50% or lower; inconclusive = between -30% and -50%; inactive = -30% or higher; also: value at the top dose of about 77 µM; % is scaled to controls: 0 for no effect and ±100 for the full control effect
Target sequence (P48426 whole entry, looked up): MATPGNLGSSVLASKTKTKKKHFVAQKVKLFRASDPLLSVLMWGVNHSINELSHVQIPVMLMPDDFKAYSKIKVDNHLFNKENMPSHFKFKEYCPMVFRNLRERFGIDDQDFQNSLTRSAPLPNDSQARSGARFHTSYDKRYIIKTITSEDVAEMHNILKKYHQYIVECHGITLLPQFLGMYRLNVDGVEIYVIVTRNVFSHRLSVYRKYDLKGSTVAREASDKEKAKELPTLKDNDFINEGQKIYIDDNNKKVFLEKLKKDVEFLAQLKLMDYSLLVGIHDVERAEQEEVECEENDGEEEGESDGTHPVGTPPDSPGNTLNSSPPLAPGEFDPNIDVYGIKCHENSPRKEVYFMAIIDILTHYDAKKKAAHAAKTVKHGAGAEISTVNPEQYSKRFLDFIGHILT
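Enzyme plus substrate dispensed, test compounds pinned in, then ATP (5 microM final) added. After 60 min at RT, ADP-Glo reagent 1 for 45 min and reagent 2 for 30 min preceded luminescence imaging.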
JMJD2A Tudor = inhibitors of human JMJD2A Tudor domain | O75164 | AlphaScreen JMJD2A-Tudor / H3K4me3 peptide binding | Potency, µM (top dose mostly 114 µM), inactives show top-dose activity change, negative = inhibition, hits mostly inhibitors | 390,000 tested, 4.4% active; also: potency is read from the fitted curve at half-maximal effect; % is scaled to controls: 0 for no effect and ±100 for the full control effect; nearly all actives have a fitted effect of over 50% in size
GCN5L2 inh = inhibitors of human GCN5L2 histone acetyltransferase | Q92830 | GCN5L2 HAT assay, ThioGlo1 CoA-SH fluorescence | Potency, µM (titrated, usually from 58.9 µM), inactives show top-dose activity change, negative = inhibition, usual class: inhibitors | 390,000 tested, 0.21% active; also: potency is read from the fitted curve at half-maximal effect; % is scaled to controls: 0 for no effect and ±100 for the full control effect
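Compounds, pin-transferred from DMSO stocks, meet 20nM GCN5L2 for 15 min before the reaction begins with H3(1-25) peptide (75uM) and acetyl-CoA (70uM). Thiol-reactive ThioGlo1 reports CoA release over 20 min at room temperature.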
PLK1 PBD block = PLK1 (human) polo-box domain binding inhibition | 360,000 tested, 2.8% active | Plk1 PBD binding of FITC phosphopeptide, fluorescence polarization | Potency, µM, for inactives: max response, negative = inhibition, actives largely listed as inhibitors; also: potency is read from the fitted curve at half-maximal effect; series mostly up to about 57 µM; % is scaled to controls: 0 for no effect and ±100 for the full control effect; nearly all actives have a fitted effect of over 65% in size
Starred values were filed as active, the others as inactive; ? = inconclusive; . = no result given; [ ] = another dose, or the depositor's remark. Unless noted, calls follow the shape of the dose curve; as a rule, active = well fitted curve in the direction sought with a large enough effect; inconclusive = small, poorly fitted or top-dose-only effect, or another doubt; inactive = no such curve, though single readings can be large; an effect the other way counts as inactive or inconclusive.

SMILES | HP1b chromo inh | BAZ2B block | PI5P4K alpha inh | JMJD2A Tudor | GCN5L2 inh | PLK1 PBD block
COc1ccc2nc3sc(C(=O)N4CCN(c5ccccc5)CC4)cc3cc2c1 | 12% | -2% | . | -9% | -5% | .
Cc1ccc2nc(N3C(=O)C(O)=C(C(=O)c4ccco4)C3c3ccc(C)o3)sc2c1 (stereo not drawn) | -8%[57 µM] | 50µM* | -52* | 10µM* | -6% | 13µM*
COc1ccc(Nc2nnc(-c3ccc(C)c(S(=O)(=O)N4CCN(C)CC4)c3)c3ccccc23)cc1 | -4% | -2% | . | -34% | -2% | .
CCN(CC)C1=CC(=[N+]2CCCC2)CC(C)(C)C1 | 2% | -1% | -9 | 1% | -21% | -7%
CCCCCCCCCCCC(=O)NC(Cc1ccc(OC)c([N+](=O)[O-])c1)C(=O)O (stereo not drawn) | 9% | -26% | 0 | -23% | -27% | ?
O=C(Nc1cccc(-c2nc3cccnc3s2)c1)C1c2ccccc2Oc2ccccc21 | 25% | 79µM* | 3 | ? | -7% | -7%
CSc1nc(-c2ccco2)nn1C(=O)c1ccccc1 | 55% | ? | 1 | -6% | -6% | 11µM*
Cc1ccc(Cl)cc1N1CCN(CC(O)COCc2ccco2)CC1 (stereo not drawn) | ? | 50µM* | -1 | 7.1µM* | -9% | 6%
N#CC1=C2SCN(C3CCCCC3)CN2C(=O)CC1c1c(F)cccc1Cl (stereo not drawn) | ? | . | . | 22µM* | -20% | .
COc1ccc(OC)c2c(=S)c3ccccc3[nH]c12 | . | . | . | . | 14µM* | .
COc1cc(Cl)cc(CN2CCC(CCC(=O)NC3CC3)CC2)c1OC | 18% | 14% | -4 | -9% | 2% | -15%
CCOc1ccc(C(=O)N/N=C/c2ccc(-c3ccc(S(=O)(=O)Nc4ncccn4)cc3)o2)cc1 | -6% | 79µM* | . | 89µM* | -10% | -21%
O=c1cc(CSc2ccc(Cl)cc2)nc(-c2ccccn2)[nH]1 | 16% | 28µM* | 8 | 79µM* | 5% | 3%
CC(/C=N/Nc1nncc(=O)[nH]1)=C\c1ccccc1 | 18% | -1% | -15 | -5% | -3% | -18%
Cc1cc2c(s1)c(/C=N/O)c(C(=O)NCc1ccccc1F)n2C | . | . | . | -31% | . | .
Cc1ccc(NC(=O)CSc2nc(-c3ccccc3Cl)nc3cc(=O)[nH]n23)c(C)c1 | 3% | 89µM* | . | -13% | 0% | .
COc1cccc(NC(=O)c2cncs2)c1 | 35% | 12% | 1 | -19% | -17% | -7%
CCOc1ccccc1NC1(c2ccccc2)C(=O)c2ccccc2C1=O | ? | ? | . | 11µM* | -23% | .
COc1ccc(NC(=S)c2ccncc2)cc1 | 29% | -9% | 6 | -5% | 4% | -6%
COc1ccc([C@H]2/C=C\CN(Cc3ccc(N(C)C)cc3)[C@@H](C)C(=O)N2Cc2ccc(F)cc2)cc1 | ? | . | 12 | 18µM* | . | -14%
O=C(Nc1ccc(C(F)(F)F)cc1)C1CCCN(c2cnccn2)C1 (stereo not drawn) | 23% | -18% | . | -20% | 0% | .
CC1CCN(CCOc2cc(Cl)ccc2Cl)CC1 | ? | 50µM* | . | 3.5µM* | -6% | -8%
CCOc1ccccc1C1c2[nH]c3ccccc3c2C[C@H]2C(=O)N(C3CCN(Cc4ccccc4)CC3)CC(=O)N12 (stereo partly drawn) | -12% | ? | -4 | ? | -6% | -10%
CCOC(=O)/C(=C\c1cccnc1)C(=O)c1cc(C(C)=O)c(Nc2ccccc2)s1 | -11% | 56µM* | -8 | ? | -3% | ?
CCOc1cc(-c2sc(Nc3ccccc3)n[n+]2-c2ccc(F)cc2)ccc1OC | 38% | -5% | -2 | ? | 0% | 24µM*
SMILES | HP1b chromo inh | BAZ2B block | PI5P4K alpha inh | JMJD2A Tudor | GCN5L2 inh | PLK1 PBD block
CC(C)CCn1c(=O)c2ccccc2n2c(CCl)nnc12 | 23% | -11% | 0 | -3% | -4% | -7%
Cc1ccc(Sc2ccc(CN3CCCC3)cc2[N+](=O)[O-])cc1 | ? | ? | 9 | 45µM* | -5% | -2%
N#C/C(=C\c1ccc(O)c(O)c1)C(=O)NCCc1ccccc1 | ? | 11µM* | 1 | ? | -19% | -6%
COc1cc(C(=O)NNC(=S)Nc2ccc(S(N)(=O)=O)cc2)cc(OC)c1OC | -10% | -23% | 7 | -5%[11.4 µM] | 1% | 6.7µM*
COC(=O)c1c(NC(C)=O)sc(C(=O)Nc2ccccc2F)c1C | -14% | -5% | ? | ? | -4% | 24µM*
CCc1nnc(NC(=O)C2CCCN2C(=O)Nc2ccccc2)s1 (stereo not drawn) | 21% | -21% | 5 | -7% | -4% | -3%
O=C(COc1ccc(Cl)cc1)NCCNC(=O)c1cnccn1 | -15% | 4% | 0 | -6% | 2% | 0%
CCSc1nnc(NC(=O)C2CCCN(S(=O)(=O)c3cnc[nH]3)C2)s1 (stereo not drawn) | 15% | 3% | -10 | ? | -1% | 30µM*
COc1cc(Cl)c(C)cc1NC(=O)c1cc(S(=O)(=O)N2CCCC2)ccc1F | 13% | 3% | . | -10% | 3% | .
COc1ccc(C2OC(CCc3ccccc3)CC3=C2C(=O)OC(C)(C)O3)cc1 (stereo not drawn) | . | . | 19 | . | . | -6%
O=c1[nH][nH]cc1C=Nc1ccccc1Cl | 18% | -33% | -11 | -14% | -4% | -3%
Cc1ccc(C)c(-c2nn(-c3cc(N4CCN(CCO)CC4)ccc3[N+](=O)[O-])c(=O)c3ccccc23)c1 | ? | 45µM* | 15 | 35µM* | -23% | -3%
O=c1cc(CN2CCN(S(=O)(=O)c3ccc4c(c3)OCCO4)CC2)c2ccc(O)cc2o1 | 9% | -11% | . | -21% | -7% | -8%
Cc1ccccc1Nc1c(-c2ccncc2)nc2ccc(Cl)cn12 | 53% | -22% | 8 | -4% | -10% | 2%
CC(C)CSc1n[nH]c(=S)s1 | 28µM* | 50µM* | -52* | 8.9µM* | ? | 7.5µM*
COc1cc(NC(=O)CCn2cnc3ccccc3c2=O)cc(OC)c1 | 16%[57 µM] | -5% | . | -20% | 7% | .
CCC(c1ccc(O)c(O)c1)C(CC)c1ccc(O)c(O)c1 (stereo not drawn) | ? | . | -26 | 79µM* | . | ?
Cc1nc(-c2ccc(F)cc2)sc1CCNC(=O)c1ccccc1C(F)(F)F | -1%[57 µM] | -2% | . | -26% | -1% | .
COc1ccc2sc(-c3ccccc3OC)c(-c3ccc(SC)cc3)c2c1 | . | . | 14 | . | . | -4%
COc1cccc(-c2sc3cc(OC)c(OC)cc3c2-c2ccc(OCCN3CCCCC3)cc2)c1 | ? | . | 11 | 32µM* | -7% | -18%

Screening results (PubChem)
